In the library only some 12% were active in any assay of this set; here they are far more common.
BAZ2B inh: qHTS Assay for Inhibitors of BAZ2B | Potency, µM (top dose mostly 114 µM), inactives show top-dose activity change, negative = inhibition, usual class: inhibitors | AID 504333, 2011 | 4.4% of 360,000 active | Bromodomain adjacent to zinc finger domain protein 2B (Homo sapiens), Q9UIF8 | AlphaScreen BAZ2B-H3K14Ac peptide displacement; also: % is scaled to controls: 0 for no effect and ±100 for the full control effect; nearly all actives have a fitted effect of over 60% in size
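AlphaScreen displacement: compounds (up to 110uM) incubated 30 min at room temperature with a preformed 50 nM BAZ2B/50 nM biotinylated H3K14Ac peptide complex in PBS pH 7.4 with Tween-20. Donor and acceptor beads at 10 ug/mL final added, 20 min light-protected before reading.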
G9a inh: qHTS Assay for Inhibitors of Histone Lysine Methyltransferase G9a; Histone-lysine N-methyltransferase EHMT2 (Homo sapiens), Q96KQ7; G9a H3K9 monomethylation, AlphaScreen, 2 h; Potency, µM (series often up to 102 µM), inactives show at the top dose activity, negative = inhibition, most hits filed as inhibitors; 8.8% of 350,000 active; AID 504332, 2011; also: % is scaled to controls: 0 for no effect and ±100 for the full control effect; nearly all actives have a fitted effect of over 75% in size
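AlphaScreen detection with an anti-monomethyl H3K9 antibody quantified product after a 2 h room-temperature reaction containing 500 nM biotinylated H3K9 peptide, 20 µM SAM and 20 nM enzyme, which had been preincubated 15 min with compound.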
Sfp PPTase inh: qHTS Assay for Inhibitors of Bacillus subtilis Sfp phosphopantetheinyl transferase (PPTase). 4'-phosphopantetheinyl transferase ffp (Bacillus subtilis), Q9F4F7. Biochemical Sfp PPTase activity, qHTS. Potency, µM, for the others: largest response in the series, negative = inhibition, most hits filed as inhibitors. 3.5% of 310,000 active. AID 1490, 2009;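 also: the enzyme is Sfp with the accession as filed and its product quenches rhodamine fluorescence; 0% = enzyme reaction without inhibitor and -100% = no enzyme wells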
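Buffer: 50 mM Hepes-Na pH 7.6, 10 mM MgCl2, 0.01% Nonidet P-40, 0.01% BSA. Enzyme 15 nM, pre-exposed to compound 15 min; substrates then added and fluorescence change tracked over 30 min.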
JMJD2A Tudor: qHTS Assay for Inhibitors of JMJD2A-Tudor Domain. AlphaScreen JMJD2A-Tudor / H3K4me3 peptide binding. AID 504339, 2011. 4.4% of 390,000 active. Potency, µM (titrated, usually from 114 µM), for inactives: at the highest dose activity change, negative = inhibition, most hits filed as inhibitors; also: % is scaled to controls: 0 for no effect and ±100 for the full control effect; nearly all actives have a fitted effect of over 50% in size
HP1b binding inh: HTS for Inhibitors of HP1-beta Chromodomain Interactions with Methylated Histone Tails; Chromobox protein homolog 1 (Homo sapiens), P83916; AlphaScreen HP1-beta / biotin-H3K9me3 peptide binding; Potency, µM (series often up to 114 µM), without a hit: at the top dose activity change, negative = inhibition, most hits filed as inhibitors; 0.56% of 390,000 active; AID 540317, 2011; also: nearly all actives have a fitted effect of over 70% in size
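AlphaScreen: HP1-beta (50 nM) preformed 30 min with biotin-H3(1-18)K9me3 peptide (50 nM) in PBS pH 7.4, 0.01% Tween-20. Compound added for 30 min at RT, then streptavidin donor/nickel chelate acceptor beads (10 ug/mL) for 30 min.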
L3MBTL1 block: qHTS Assay for the Inhibitors of L3MBTL1. Potency, µM (doses to about 57.1 µM), without a hit: top-dose activity, negative = inhibition, most hits filed as inhibitors. AlphaScreen L3MBTL1–H3K9me1 peptide binding. Lethal(3)malignant brain tumor-like protein 1 (Homo sapiens), Q9Y468. 0.66% of 230,000 active; also: % is scaled to controls: 0 for no effect and ±100 for the full control effect; nearly all actives have a fitted effect of over 60% in size
Target sequence (Q9Y468 whole entry, looked up): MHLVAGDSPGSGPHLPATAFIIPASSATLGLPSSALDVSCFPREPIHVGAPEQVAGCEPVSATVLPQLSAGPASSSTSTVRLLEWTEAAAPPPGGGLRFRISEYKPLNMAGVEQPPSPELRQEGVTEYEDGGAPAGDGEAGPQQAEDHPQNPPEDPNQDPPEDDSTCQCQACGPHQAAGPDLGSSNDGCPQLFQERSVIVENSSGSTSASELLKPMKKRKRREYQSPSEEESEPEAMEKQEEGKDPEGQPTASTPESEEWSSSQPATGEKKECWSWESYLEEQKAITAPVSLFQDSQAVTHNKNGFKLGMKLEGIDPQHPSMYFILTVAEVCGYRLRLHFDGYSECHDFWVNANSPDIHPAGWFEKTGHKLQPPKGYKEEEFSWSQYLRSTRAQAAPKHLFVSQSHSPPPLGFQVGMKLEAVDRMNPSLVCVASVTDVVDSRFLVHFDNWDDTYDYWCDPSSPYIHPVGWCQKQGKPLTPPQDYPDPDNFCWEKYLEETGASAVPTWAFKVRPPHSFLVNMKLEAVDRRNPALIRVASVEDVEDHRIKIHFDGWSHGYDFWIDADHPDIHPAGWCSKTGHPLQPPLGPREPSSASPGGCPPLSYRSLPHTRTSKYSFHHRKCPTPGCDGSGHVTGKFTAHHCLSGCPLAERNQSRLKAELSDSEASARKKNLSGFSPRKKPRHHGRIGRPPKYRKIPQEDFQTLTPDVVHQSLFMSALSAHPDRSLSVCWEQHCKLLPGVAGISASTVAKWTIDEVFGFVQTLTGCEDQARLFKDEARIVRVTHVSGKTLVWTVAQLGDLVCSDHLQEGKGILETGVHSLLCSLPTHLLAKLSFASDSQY
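AlphaScreen proximity signal between nickel-chelate acceptor and streptavidin donor beads (final 10 ug/mL) reports binding of 50 nM L3MBTL1 to 75 nM biotin-H3 K9me1 peptide; complex incubated with compounds 30 min at room temperature; cefsulodin titration as control.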
Starred values were filed as active, the others as inactive; [ ] = another dose, or the depositor's remark. Calls follow the shape of the dose curve; as a rule, active = well fitted curve in the direction sought with a large enough effect; inconclusive = small, poorly fitted or top-dose-only effect, or another doubt; inactive = no such curve, though single readings can be large; an effect the other way counts as inactive or inconclusive. Potency is read from the fitted curve at half-maximal effect.

How did CCC(C)Sc1nnc(CSc2nc(C)cc(C)n2)n1C (stereo not given) do in these assays?
BAZ2B inh: 4.1%; G9a inh: 0.9%; Sfp PPTase inh: 3.6%; JMJD2A Tudor: -11.0%; HP1b binding inh: 4.9%; L3MBTL1 block: -3.0%

How did OCCN1CCN(CC/C=C2/c3ccccc3Sc3ccc(Cl)cc32)CC1 do in these assays?
BAZ2B inh: inconclusive; G9a inh: 15.8µM*; JMJD2A Tudor: inconclusive; HP1b binding inh: -12.3%; L3MBTL1 block: -2.3%

Results for O=C(O/N=C(\c1ccccc1)c1ccccn1)c1ccc(Cl)c(Cl)c1 ?
BAZ2B inh: 0.0%; G9a inh: 3.55µM*; Sfp PPTase inh: 1.6%; JMJD2A Tudor: -17.1%; HP1b binding inh: 45.8%; L3MBTL1 block: -2.6%

What do the screens show for `N/C(=N/OS(=O)(=O)c1ccc([N+](=O)[O-])cc1)c1ccncc1`?
BAZ2B inh: -5.0%; G9a inh: 10µM*; Sfp PPTase inh: 15.2%; JMJD2A Tudor: -6.9%; HP1b binding inh: 5.8%; L3MBTL1 block: 4.4%

How did Cc1cc(Br)ccc1NC(=O)C1C2CCC(O2)C1C(=O)O (stereo not given) do in these assays?
BAZ2B inh: -1.1%; G9a inh: 31.6µM*; Sfp PPTase inh: 5.6%; JMJD2A Tudor: -4.5%; HP1b binding inh: 63.9%; L3MBTL1 block: 3.8%

What do the screens show for `Cc1ccc(OCC(=O)NNC(=S)NC(=O)C2CCCCC2)c(C)c1`?
BAZ2B inh: -13.8%; G9a inh: 17.8µM*; Sfp PPTase inh: 29.7%; JMJD2A Tudor: -34.8%; HP1b binding inh: 13.5%

What do the screens show for `Cc1ccc(S(=O)(=O)N2CCC(c3nnc(-c4cccc(C)c4)o3)CC2)cc1`?
BAZ2B inh: -16.0%; G9a inh: 3.55µM*; JMJD2A Tudor: -16.6%; HP1b binding inh: 1.4%

What do the screens show for `Cc1ccc(C)c(OCC(=O)Nc2nonc2NC(=O)COc2cc(C)ccc2C)c1`?
BAZ2B inh: inconclusive; G9a inh: 15.8µM*; Sfp PPTase inh: inconclusive; JMJD2A Tudor: -23.5%; HP1b binding inh: 32.6%

Results for O=C(COc1ccc(S(=O)(=O)N2CCOCC2)cc1)N1CCOCC1 ?
BAZ2B inh: -3.6%; G9a inh: -10.4%[59 µM]; JMJD2A Tudor: -15.3%; HP1b binding inh: 11.7%; L3MBTL1 block: -2.0%

What do the screens show for `CC1CC(C)CN(C(=O)c2ccc(-c3ccc([N+](=O)[O-])cc3)o2)C1` (stereo not given)?
BAZ2B inh: 35.5µM*; G9a inh: 11.2µM*; JMJD2A Tudor: 44.7µM*; HP1b binding inh: inconclusive; L3MBTL1 block: -12.7%

Results for COc1ccc(Oc2ncc3ncc(=O)n(-c4ccc(OC)cc4)c3n2)cc1 ?
G9a inh: 5.7%[0.501 µM]; Sfp PPTase inh: 1.2%

How did COc1ccc(-c2cc(C(F)(F)F)nc(-n3ccnc3C)n2)cc1 do in these assays?
BAZ2B inh: 8.4%; G9a inh: 20.7%[59 µM]; Sfp PPTase inh: -0.2%; JMJD2A Tudor: -5.5%; HP1b binding inh: 18.5%; L3MBTL1 block: 8.7%

How did Cc1cc(OCCn2ccnc2)ccc1C(C)C do in these assays?
BAZ2B inh: 44.7µM*; G9a inh: 14.1µM*; Sfp PPTase inh: -1.6%; JMJD2A Tudor: 3.16µM*; HP1b binding inh: 50.1µM*; L3MBTL1 block: 10.0%

Results for COc1ccc(C(=O)NNC(=O)C23CC4CC(CC(C4)C2)C3)cc1OC ?
BAZ2B inh: 0.9%; G9a inh: 3.3%[12.7 µM]; JMJD2A Tudor: -16.0%; HP1b binding inh: 28.1%; L3MBTL1 block: -5.2%

How did COC(=O)C(CC(=O)c1ccc(Br)cc1)n1cccn1 (stereo not given) do in these assays?
BAZ2B inh: 1.3%; G9a inh: 39.8µM*; Sfp PPTase inh: inconclusive; JMJD2A Tudor: -9.7%; HP1b binding inh: 8.3%; L3MBTL1 block: 1.6%

What do the screens show for `O=C(NC(=S)Nc1ccc(N2CCCC2)cc1)c1ccc(F)cc1`?
BAZ2B inh: 11.2µM*; G9a inh: inconclusive; Sfp PPTase inh: -5.7%; JMJD2A Tudor: inconclusive; HP1b binding inh: -14.8%

How did O=C(N/N=C/C=C/c1ccccc1[N+](=O)[O-])c1cc(-c2ccccc2)n[nH]1 do in these assays?
BAZ2B inh: inconclusive; G9a inh: inconclusive; Sfp PPTase inh: inconclusive; JMJD2A Tudor: -34.0%; HP1b binding inh: 28.6%; L3MBTL1 block: -14.5%

How did Cc1ccc(-c2c3c(=O)n(C)c(=O)n(C)c3cn2Cc2ccccc2)cc1 do in these assays?
BAZ2B inh: inconclusive; G9a inh: 11.2µM*; Sfp PPTase inh: -13.5%; JMJD2A Tudor: inconclusive; HP1b binding inh: 8.4%

Results for N=C(N)SCCc1cnc[nH]1 ?
BAZ2B inh: -31.8%; G9a inh: 7.52µM*; Sfp PPTase inh: -112.4%; JMJD2A Tudor: -20.9%; HP1b binding inh: 13.6%; L3MBTL1 block: -0.5%

How did COc1ccc(C2c3c(ccc4ccccc34)Oc3ncn4nc(-c5ccco5)nc4c32)cc1 (stereo not given) do in these assays?
BAZ2B inh: -6.6%; G9a inh: -6.4%[59 µM]; Sfp PPTase inh: 17.5%; JMJD2A Tudor: -4.1%; HP1b binding inh: 3.9%; L3MBTL1 block: 6.3%

What do the screens show for `C/C(=N\N=C(/N)SC1CC(=O)N(c2ccc(Cl)cc2)C1=O)c1cccs1` (stereo not given)?
BAZ2B inh: inconclusive; G9a inh: 39.8µM*; Sfp PPTase inh: 13.0%; JMJD2A Tudor: inconclusive; HP1b binding inh: 14.0%; L3MBTL1 block: -0.2%

What do the screens show for `COc1ccc(N2CCN(S(=O)(=O)CCNC(=O)/C=C/c3ccccc3)CC2)cc1`?
BAZ2B inh: -28.8%; G9a inh: 6.8%[0.501 µM]; JMJD2A Tudor: -6.2%; HP1b binding inh: 34.8%; L3MBTL1 block: -7.6%

Results for CC1CCc2c(C(=O)NCC3CCCO3)csc2C1 (stereo not given) ?
BAZ2B inh: 4.4%; G9a inh: 89.1µM*; Sfp PPTase inh: -0.7%; JMJD2A Tudor: -11.6%; HP1b binding inh: 32.0%; L3MBTL1 block: 65.1%

How did CCOC(=O)c1ccc(N2C(=O)c3n[nH]c(-c4cccs4)c3C2c2cccc(O)c2)cc1 (stereo not given) do in these assays?
G9a inh: -28.2%[59 µM]; JMJD2A Tudor: -35.7%; HP1b binding inh: 35.0%
